Screens from PubChem BioAssay.
TDP1 cell CPT: DT40-hTDP1 cell growth loss with CPT. AID 686979. chicken DT40 Tdp1-/-;hTDP1 cells + 20 nM CPT, ATP luminescence, 48 h. 420,000 tested, 12% active. Potency, µM (top dose mostly 46.2 µM), without a hit: top-dose activity change, negative = growth inhibition, usual class: inhibitors; also: nearly all actives have a fitted effect of over 55% in size
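Chicken DT40 Tdp1-/- cells complemented with human TDP1, 400 cells/well, exposed to compounds plus 20 nM camptothecin for at least 48 h at 37 C; viability read as ATP content by CellTiter-Glo luminescence.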
KAT2A inh: blocks human GCN5L2 histone acetyltransferase | Q92830 | GCN5L2 HAT assay, ThioGlo1 CoA-SH fluorescence | Potency, µM (highest dose often 58.9 µM), inactives show at the highest dose activity change, negative = inhibition, most hits filed as inhibitors | 390,000 tested, 0.21% active | AID 504327
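Preincubate 20nM GCN5L2 with compound 15 min, RT → add 50uM ThioGlo1 + 75uM H3(1-25) + 70uM acetyl-CoA → read fluorescence 0 and 20 min. Primary qHTS; fluorescent artifacts likely.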
TDP1 cell noCPT: qHTS for Inhibitors of human tyrosyl-DNA phosphodiesterase 1 (TDP1): qHTS in cells in absence of CPT. DT40 Tdp1-/- hTDP1 cells, no CPT, ATP luminescence, 48 h. Potency, µM (highest dose often 46.2 µM), for the others: at the highest dose activity change, negative = growth inhibition, usual class: inhibitors. 420,000 tested, 15% active. AID 686978, 2013; also: nearly all actives have a fitted effect of over 55% in size
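Stably hTDP1-transfected Tdp1-null chicken DT40 cells were treated with library compounds minus camptothecin and grown for at least 48 hr at 37 °C, after which cellular ATP was quantified by luminescence.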
TDP1 block: blocks human tyrosyl-DNA phosphodiesterase 1; AID 485290; Q9NUW8; 350,000 tested, 0.28% active; recombinant TDP1, AlphaScreen DNA substrate cleavage; Potency, µM (series often up to 130 µM), inactives show at the top dose activity change, negative = inhibition, usual class: inhibitors; also: nearly all actives have a fitted effect of over 40% in size
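Compounds were preincubated with Tdp1 (1 nM final) for 15 min at room temperature before substrate (15 nM final) started a 5 min reaction; beads (10 ug/ml final) were then added for 10 min before AlphaScreen detection.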
VDR inhibitor: inhibitors of human vitamin D receptor | VDR-SRC2-3 peptide fluorescence polarization, 2 h | P11473 | Potency, µM, without a hit: max response, negative = inhibition, usual class: inhibitors | 400,000 tested, 0.93% active | AID 504847
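Reagent solutions, kept cold and dark, are dispensed first; compounds are then pinned in at 23 nl, plates briefly spun, and incubated 2 h at ambient temperature. Inhibition of VDR–SRC2-3 peptide binding is read by fluorescence polarization.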
PLK1 PBD block: PLK1 (human) polo-box domain binding inhibition; Plk1 PBD binding of FITC phosphopeptide, fluorescence polarization; 360,000 tested, 2.8% active; Potency, µM, without a hit: max response, negative = inhibition, actives largely listed as inhibitors; also: series mostly up to about 57 µM; nearly all actives have a fitted effect of over 65% in size
Target sequence (P53350 whole entry, looked up, the tested form may be a part): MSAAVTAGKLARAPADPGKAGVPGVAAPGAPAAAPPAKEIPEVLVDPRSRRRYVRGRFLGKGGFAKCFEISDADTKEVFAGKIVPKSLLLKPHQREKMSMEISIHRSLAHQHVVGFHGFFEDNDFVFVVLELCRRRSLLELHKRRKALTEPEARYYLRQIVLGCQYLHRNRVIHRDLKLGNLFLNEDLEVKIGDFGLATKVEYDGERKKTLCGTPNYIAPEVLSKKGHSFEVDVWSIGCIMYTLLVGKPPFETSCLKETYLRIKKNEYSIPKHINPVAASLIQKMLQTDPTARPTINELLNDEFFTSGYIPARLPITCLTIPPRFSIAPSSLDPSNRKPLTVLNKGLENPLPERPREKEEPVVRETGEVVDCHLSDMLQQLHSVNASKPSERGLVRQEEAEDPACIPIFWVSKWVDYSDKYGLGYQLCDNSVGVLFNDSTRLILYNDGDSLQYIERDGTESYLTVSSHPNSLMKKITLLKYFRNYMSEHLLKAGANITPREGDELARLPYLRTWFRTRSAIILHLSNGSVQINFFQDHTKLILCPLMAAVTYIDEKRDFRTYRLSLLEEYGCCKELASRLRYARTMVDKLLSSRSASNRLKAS
* hit, by the source's call; ! = not active in a repeat; [ ] = dose if it differs, or a comment. The list is not random: actives were taken first. Their share in the collection is about 18%. Calls follow the shape of the dose curve; as a rule, active = well fitted curve in the direction sought with a large enough effect; inconclusive = small, poorly fitted or top-dose-only effect, or another doubt; inactive = no such curve, though single readings can be large; an effect the other way counts as inactive or inconclusive. % is scaled to controls: 0 for no effect and ±100 for the full control effect; potency is read from the fitted curve at half-maximal effect.

Screening COc1ccc(C#Cc2cccc(-c3nc(C(=O)NCc4ccc(Oc5ccccc5)cc4)cc4c3[C@@H](CCO)N(S(=O)C(C)(C)C)C4)c2)cc1OC (stereo partly drawn) returned TDP1 cell CPT inconclusive, TDP1 cell noCPT inconclusive and PLK1 PBD block -4.2%.
CCOc1ccc2oc(=O)cc(CN3CCN(Cc4ccccc4)CC3)c2c1 was read as TDP1 cell CPT inconclusive, KAT2A inh -10.1%, TDP1 cell noCPT 23.1µM*, VDR inhibitor 3.0% and PLK1 PBD block -0.6%.
For COc1ccc(CNC(=O)c2ccccc2NC(=O)C2=CSCCO2)c(OC)c1 the results were TDP1 cell CPT inconclusive, KAT2A inh inconclusive, TDP1 cell noCPT inconclusive, TDP1 block 4.9%, VDR inhibitor 17.8% and PLK1 PBD block 2.9%.
`COc1ccc(-n2c(N)c(C(=O)NCC3CCCO3)sc2=S)cc1` (stereo not drawn) gave TDP1 cell CPT -13.0%, KAT2A inh 1.5%, TDP1 cell noCPT -5.6%, TDP1 block 6.5%, VDR inhibitor 4.6% and PLK1 PBD block -3.5%.
`N#Cc1cccc(NC(=O)C2CCN(c3cnccn3)CC2)c1` gave TDP1 cell CPT -2.5%, KAT2A inh -10.9%, TDP1 cell noCPT -14.9%, TDP1 block 3.6% and VDR inhibitor 11.5%.
`O=C(C[n+]1cccc(Br)c1)c1ccc(I)cc1` gave TDP1 cell CPT 2.24µM* and TDP1 cell noCPT -93.7%.
`COC(=O)[C@@]12CCCCN1[C@H](c1ccc(-c3cccc(Cl)c3)cc1)[C@H]1C(=O)N(C)C(=O)[C@H]12` gave TDP1 cell CPT inconclusive, KAT2A inh -5.4%, TDP1 cell noCPT 23.1µM*, TDP1 block -1.7%, VDR inhibitor 5.6% and PLK1 PBD block -6.0%.
`CCOC(=O)CSc1nc2c(sc3ccccc32)c(=O)n1CCc1ccccc1` gave TDP1 cell CPT -17.7%, KAT2A inh 1.6%, TDP1 cell noCPT inconclusive, TDP1 block 0.5% and VDR inhibitor 8.7%.
`O=C1CCCCc2sc(Br)c([N+](=O)[O-])c2N1` gave TDP1 cell CPT 11.6µM*, KAT2A inh -3.5%, TDP1 cell noCPT 11.6µM*, VDR inhibitor -27.2% and PLK1 PBD block -13.8%.
For COCCCNC(=O)C1CCCN(c2ncnc3onc(C)c23)C1 (stereo not drawn) the results were TDP1 cell CPT 18.4µM*, KAT2A inh -18.4%, TDP1 cell noCPT inconclusive, TDP1 block -3.2% and VDR inhibitor 6.1%.
For CN1C(C(=O)N2CCc3ccccc3C2)=CC(c2ccc(F)cc2)=NS1(=O)=O the results were TDP1 cell CPT inconclusive, KAT2A inh -11.1%, TDP1 cell noCPT 25.9µM*, TDP1 block 4.3%, VDR inhibitor -26.0% and PLK1 PBD block -2.1%.
`COc1ccc(/C=C/C(=O)NC(=S)Nc2ccccc2)cc1OC` gave TDP1 cell CPT 10.6%, KAT2A inh -12.6%, TDP1 cell noCPT -15.1%, VDR inhibitor -2.6% and PLK1 PBD block -19.0%.
N#Cc1cccc(C#N)c1Oc1ccc(S(=O)(=O)Nc2ccc(Cl)cc2)cc1 was read as TDP1 cell CPT -62.4%, KAT2A inh -15.2%, TDP1 cell noCPT 16.4µM*, TDP1 block 1.4%, VDR inhibitor -13.8% and PLK1 PBD block 1.3%.
Screening Cc1ccc(S(=O)(=O)N2CCN(CC(=O)Nc3ccc([N+](=O)[O-])cc3)CC2)cc1C returned TDP1 cell CPT inconclusive, KAT2A inh -2.7%, TDP1 cell noCPT 16.4µM*, TDP1 block 5.6%, VDR inhibitor 3.3% and PLK1 PBD block 2.5%.
For COCCOC(=O)N1CCCCC1c1cc(C(=O)Nc2cccc3c2CCCC3)no1 (stereo not drawn) the results were TDP1 cell CPT 3.66µM*, TDP1 cell noCPT 4.61µM* and PLK1 PBD block -0.8%.
Screening O=C(Cn1cnc2sc3c(c2c1=O)CCCC3)NCC(=O)Nc1c(F)cccc1F returned TDP1 cell CPT -17.8%, KAT2A inh -5.3%, TDP1 cell noCPT 18.1%, TDP1 block 0.9%, VDR inhibitor -13.1% and PLK1 PBD block 33.6µM*.
For COc1ccc(-c2cc3ccccc3n2CC(O)CN2CCC(C)CC2)cc1 (stereo not drawn) the results were TDP1 cell CPT inconclusive, KAT2A inh -8.1%, TDP1 cell noCPT 23.1µM*, TDP1 block 2.3%, VDR inhibitor -6.8% and PLK1 PBD block -19.8%.
COc1ccccc1N1CCN(S(=O)(=O)CCNC(=O)c2cc(OC)c(OC)c(OC)c2)CC1 was read as TDP1 cell CPT inconclusive, KAT2A inh -2.6%, TDP1 cell noCPT inconclusive, TDP1 block 2.4%, VDR inhibitor -7.0% and PLK1 PBD block 3.9%.
`COc1ccc(CNC(=O)c2nn(C)c3c2CSc2ccccc2-3)cc1` gave TDP1 cell CPT inconclusive, KAT2A inh 0.7%, TDP1 cell noCPT inconclusive, TDP1 block 8.6% and VDR inhibitor 0.4%.
Screening O=C(Nc1ccc2oc(-c3ccccc3F)nc2c1)c1ccccc1Cl returned TDP1 cell CPT inconclusive, KAT2A inh -14.2%, TDP1 cell noCPT 13µM*, TDP1 block 3.1%[12.3 µM] and VDR inhibitor 0.7%.
`Cc1cc(N)n(-c2ccccn2)n1` gave TDP1 cell CPT 1.6%, KAT2A inh 0.2%, TDP1 cell noCPT -10.5%, TDP1 block 3.5%, VDR inhibitor 3.3% and PLK1 PBD block 9.6%.
Screening COc1ccc(N2C(=O)N3[C@H](c4ccc(Br)cc4)[C@@H]4C(=O)N(C(C)(C)C)C(=O)[C@@H]4[C@]3(Cc3ccccc3)C2=O)cc1 returned TDP1 cell CPT -8.3%, KAT2A inh 0.6%, TDP1 cell noCPT -12.1%, VDR inhibitor -18.2% and PLK1 PBD block -9.1%.
CCOc1cc(/C=C/C(=O)O)ccc1OCc1ccccc1 was read as TDP1 cell CPT -5.7%, KAT2A inh -1.2%, TDP1 cell noCPT 5.6%, TDP1 block 1.2%, VDR inhibitor 0.8% and PLK1 PBD block -5.6%.
O=C1C(=Cc2ccco2)CCCC1=Cc1ccco1 was read as TDP1 cell CPT 23.1µM*, TDP1 cell noCPT inconclusive, VDR inhibitor -3.3% and PLK1 PBD block -17.7%.
For COc1cccc(CNc2ccccc2O)c1OCc1ccccc1F the results were TDP1 cell CPT 23.1µM*, KAT2A inh -20.2%, TDP1 cell noCPT inconclusive, TDP1 block 11.0%, VDR inhibitor -3.8% and PLK1 PBD block -13.1%.
CC1(C(=O)Nc2ccc(F)cc2F)CCN1C(=O)Cc1ccccc1Cl (stereo not drawn) was read as TDP1 cell CPT -5.7%, TDP1 cell noCPT -20.1% and PLK1 PBD block -4.4%.
